Bioassay records from PubChem BioAssay.
The list is not random: actives were taken first. Their share in the collection is about 1.4%.
PriA SSB inh – inhibitors of Klebsiella pneumoniae PriA binding to SSB C-terminal tail | AlphaScreen SSBct-PriA binding, biotinylated peptide | inhibition, % at 33 µM | actives 0.6% (n = 430,000); in the data active = inhibition mostly above about 37%, no sharp cut-off; inactive = mostly below about 20%;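 note: plate controls were negative control peptide for no effect and reference peptide for full effect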
CCHF vOTU inh – blocks the CCHF virus ovarian tumor domain protease; CCHFV vOTU protease, Pep-AMC fluorescence; inhibition, % at 11.5 µM; actives 0.55% (n = 370,000); in the data active = inhibition above about 30%; note: 0% = vehicle wells with enzyme and 100% = no enzyme wells
ugtP null kill – growth inhibition of S. aureus ugtP deletion strain. S. aureus RN4220 ugtP deletion, OD600 growth, 16 h. growth inhibition, % (no concentration beside the values). actives 0.54% (n = 330,000). AID 1259309; in the data active = growth inhibition above about 68%;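 note: plate controls were untreated wells for no effect and antibiotic for full effect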
Mtb hypoxia inh – Mtb hypoxia fluorescent reporter inhibition | fluorescence inhibition, % (no concentration beside the values) | M. tuberculosis hypoxia-regulated fluorescent reporter, fluorescence | actives 0.1% (n = 300,000); in the data active = fluorescence inhibition mostly above about 23%, no sharp cut-off; inactive = mostly below about 17%
RN4220 kill – S. aureus RN4220 growth inhibition | inhibition, % (concentration not given with the values) | actives 0.33% (n = 330,000) | OD600, 16 h; in the data active = inhibition above about 85%;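 note: plate controls were untreated cells for no effect and reference antibiotic for full effect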
* hit, by the source's call; / = not tested or not shown.

SMILES | PriA SSB inh | CCHF vOTU inh | ugtP null kill | Mtb hypoxia inh | RN4220 kill
COC(=O)NN=Cc1ccc(OC(=O)c2ccco2)c(OC)c1 | / | / | 2 | -5 | 3
O=C1C(Cl)=C(N2CCN(c3ccccc3[N+](=O)[O-])CC2)C(=O)c2ccccc21 | 15 | 85* | 35 | -3 | 49
Cc1ccc(-c2c(C(=O)NN=Cc3sccc3C)nnn2-c2nonc2N)cc1 | -5 | / | 84 | -1 | 94*
COc1ccc(CC(=O)N(C)CC2Cc3ccccc3CO2)cc1 (centres undefined) | -5 | / | / | / | /
Cc1cccc(CSC(Nc2ccc(F)cc2)=C(C#N)C#N)c1 | -10 | -11 | 97* | 5 | 100*
COc1ccc(C=NNC(=O)CSc2nnc(C)n2-c2ccccc2)c(OC)c1OC | -9 | / | -5 | / | 5
COc1ccccc1Nc1c([N+](=O)[O-])cncc1[N+](=O)[O-] | 8 | 1 | 1 | -3 | 22
O=C(NC[C@H]1CCCN1c1nc2ccccc2o1)c1ccc(-n2cccc2)cc1 | 29* | / | / | / | /
Cc1ccc(NS(=O)(=O)c2ccc3c(c2)NC(=O)CCS3)c(C)c1 | -9 | 6 | 96* | 13 | 98*
CCOC(=O)Nc1ccc(Cl)c(N2CCCS2(=O)=O)c1 | 1 | / | / | / | /
Cn1cc(/C=N\O)nc2c(=O)n(-c3ccccc3)c(=O)nc1-2 | / | -11 | / | / | /
CCCOc1ccc(S(=O)(=O)NCc2cc(C)oc2C)cc1 | 2 | / | / | / | /
CC1CCN(C2=C(NS(=O)(=O)c3ccc(Cl)cc3)C(=O)c3ccccc3C2=O)CC1 | -12 | -12 | -29 | 8 | 3
O=[N+]([O-])c1cnc(Sc2ccncn2)s1 | -11 | -8 | 100* | 11 | 81
COc1ccc(NC(=O)c2ccccc2NS(=O)(=O)c2ccc(C)cc2)c([N+](=O)[O-])c1 | 53* | 26 | / | / | /
O=C(CSc1ccc(NC(=O)C2CC2)nn1)Nc1ccc2c(c1)OCCO2 | -9 | / | / | / | /
COc1ccc(CN2CCCCCC2)cc1 | -6 | 8 | 17 | 14 | 5
Cn1nc(-c2ccccc2NC(=O)c2cnn(-c3ccccc3)n2)ccc1=O | -11 | / | / | / | /
Cc1cc(C)c(OS(=O)(=O)c2c(C)cc(C)cc2C)c(C)c1 | -8 | / | / | / | /
N#Cc1nc(-c2ccco2)oc1N1CCN(c2cccc(Cl)c2)CC1 | 50* | -11 | -18 | 3 | 6
Cc1nn(C)c(C(=O)Sc2cccc(Cl)c2)c1[N+](=O)[O-] | -9 | 5 | 93* | 5 | 27
COCCN1CCCc2ccc(NS(=O)(=O)c3ccc(OCC(C)C)cc3)cc21 | 39* | / | / | / | /
O=C(Nc1nc(-c2ccccc2)cs1)c1cccs1 | -10 | 6 | 20 | / | 29
COc1ccc(N2CCN(C(=O)c3ccc(COc4ccc([N+](=O)[O-])cc4)o3)CC2)cc1 | 40* | -1 | 0 | -4 | 1
Cc1cc(C)c(C)c(N=Nc2nc3ccccc3n2C)c1C | 68* | 7 | 8 | 7 | 2
SMILES | PriA SSB inh | CCHF vOTU inh | ugtP null kill | Mtb hypoxia inh | RN4220 kill
NNc1nc2ccccc2[nH]c1=O | 38* | / | / | / | /
CCCN1CCCc2cc(CCNS(=O)(=O)c3ccc(OCC)c(F)c3)ccc21 | 39* | / | / | / | /
CN(C)C1C(=O)C(C(N)=O)=C(O)C2(O)C(=O)C3=C(O)c4c(O)cccc4C(C)(O)C3C(O)C12 (centres undefined) | -7 | 8 | 100* | / | 100*
Cn1cc(NC(=O)NCCSc2c[nH]c3ccccc23)c2ccccc21 | 7 | / | / | / | /
CCNC(=S)N/N=C(\C)c1ccco1 | / | 5 | / | / | /
CC(=O)c1ccc(-n2c(C)ccc2-c2ccccc2)cc1 | -6 | -7 | 38 | 8 | 4
CCCCCn1c(NS(=O)(=O)c2ccc(Cl)cc2)c(S(=O)(=O)c2ccc(C)cc2)c2nc3ccccc3nc21 | 43 | / | / | / | /
O=[N+]([O-])c1ccc(C=NNc2ccnc3cc(Cl)ccc23)o1 | 59* | / | 8 | -3 | 5
Cc1ccc(S(=O)(=O)N=C(Nc2ccc(O)c(C(=O)O)c2)c2ccccc2)cc1 | -1 | / | / | / | /
Clc1ccc2c(N/N=C/c3cccc(Br)c3)ccnc2c1 | / | 1 | / | / | /
O=C(c1ccc(=O)[nH]c1)N1CCN(c2nc3c(C(F)(F)F)cccc3s2)CC1 | 10 | / | / | / | /
COc1ccc(N(C(=O)c2ccccc2C)S(=O)(=O)c2cccs2)cc1 | -11 | 14 | 84* | 9 | 3
O=C(NCCCN1CCN(c2ccccc2F)CC1)Nc1ccccc1[N+](=O)[O-] | 13 | -9 | 3 | 11 | 3
CC1CCC(C(C)C)C(OP(=O)(OC2CC(C)CCC2C(C)C)C(Nc2ccccc2)c2ccccc2)C1 (centres undefined) | 2 | / | / | / | /
O=C(/C=C/c1ccccc1Br)c1ccc2c(c1)OCO2 | -11 | 23 | 8 | -6 | 7
